The values below come from PubChem BioAssay AID1645855 (Buhrlage Lab, Dana-Farber Cancer Institute and Novartis …, 2021).

In general, inhibition refers to the drop in the measured response relative to a control, in per cent.

Structures are written as SMILES. Among all 47,000 compounds or so, about 3,100 (6.6%) were called active. This is one part of a sample in which actives are shown more often than they occur. Values without a mark were called inactive. Rule as the data show it: active = inhibition above about 30%; inactive = the rest.

In the experiment the target is Ubiquitin carboxyl-terminal hydrolase 17-like protein 5 (Homo sapiens) (UniProt A8MUK1). The experiment is described as follows: inhibitors of human USP17 deubiquitinase (AID 1645855). The note with it: purified USP17, Ub-rhodamine cleavage fluorescence, 3 h; at 50 µM; active compounds read high.
Sequence of Ubiquitin carboxyl-terminal hydrolase 17-like protein 5 (Homo sapiens) (A8MUK1 whole entry, looked up): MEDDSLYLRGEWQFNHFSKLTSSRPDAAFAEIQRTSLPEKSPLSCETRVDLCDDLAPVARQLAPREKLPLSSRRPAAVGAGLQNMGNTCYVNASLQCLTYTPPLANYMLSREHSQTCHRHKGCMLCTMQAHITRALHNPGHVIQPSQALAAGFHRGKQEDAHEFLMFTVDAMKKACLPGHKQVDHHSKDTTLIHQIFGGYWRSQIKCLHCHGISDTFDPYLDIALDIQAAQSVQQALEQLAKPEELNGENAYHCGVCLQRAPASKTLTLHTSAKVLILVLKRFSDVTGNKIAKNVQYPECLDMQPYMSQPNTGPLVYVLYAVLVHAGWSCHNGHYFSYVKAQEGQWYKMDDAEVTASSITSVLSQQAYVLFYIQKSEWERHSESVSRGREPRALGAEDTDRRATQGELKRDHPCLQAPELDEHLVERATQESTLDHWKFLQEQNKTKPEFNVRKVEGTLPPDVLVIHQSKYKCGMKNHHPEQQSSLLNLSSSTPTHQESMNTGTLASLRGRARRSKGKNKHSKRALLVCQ
Turning to `CC1Oc2ccc(NC(=O)c3ccc4c(c3)CCC4)cc2NC1=O` (centres undefined), the inhibition is -11%.
In the case of `CCc1cccc(C)c1NC(=O)C1=Cc2cc(OC)ccc2OC1`, the inhibition is -6.4%.
Turning to `COc1cccc(-c2cc(C(=O)N3CCN(c4ccc(N5CCOCC5)nn4)CC3)[nH]n2)c1`, the inhibition is 33.1% (active).
On to `COc1nc(OC)nc(N2CCC(c3nc(C)cc(-c4ncc[nH]4)n3)CC2)n1`, for which the inhibition was -10.1%.
In the case of `O=C(Nc1ccc2oc(-c3ccccc3)nc2c1)c1cccc(-n2cnnc2)n1` it was -0.426%; in that of `Cc1cc(O)c(=O)cc2c1C[C@H]1CC(C)(C)/C=C/C[C@@]3(C)Oc4cc(=O)c(O)cc(C)c4C[C@@H]3C[C@H](O)[C@]1(C)O2`, 40.2% (active); in that of `COc1ccc(-c2cc(C(=O)Nc3cccc(C)c3C)c3ccccc3n2)cc1OC`, -1.61%.
The same measure for `O=C(Nc1ccc(Cl)cc1F)c1cc(-c2ccccn2)n[nH]1`: 83.2% (active).
`COc1ccc(NC(=O)c2c(N3CCCC3=O)c3cc(F)ccc3n2C)cc1Cl`: the inhibition is -15.2%.
The same measure for `CC1CCN(c2ncc3c(n2)CCC(C(=O)NC(C)c2cccnc2)C3)CC1` (centres undefined): -33.2%; for `c1cc(CNCc2ccc3c(c2)OCO3)ccn1`: 0.475%; for `CC1=C(c2ccc(F)cc2)S(=O)(=O)N=C1Nc1ccccc1Cl`: 22.6%.
In the case of `COc1ccc(C)cc1NC(=O)Cn1c(=O)nc(N(C)c2ccccc2)c2ccccc21` it was 14.1%; in that of `Cc1ccc(S(=O)(=O)N2C(=O)CCC2C(=O)N2CCCC2)cc1C` (centres undefined), -4.46%.
In the case of `Cc1nn(-c2ccc(F)cc2F)c2c1C(C(=O)c1cc3ccccc3o1)CC(=O)N2` (centres undefined) it was 31.3% (active); in that of `O=C(CNC(c1ccccc1)c1ccccc1)Nc1ccc(F)cc1`, 3.76%; in that of `O=C(NCCc1ccc(F)cc1)c1ccc(S(=O)(=O)Nc2ccccc2F)cc1`, 13.4%.
As for `COc1ccc(CC(=O)Nc2cnc(-c3ccccc3)nc2)cc1`, the inhibition is 2.89%.
In the case of `COc1cccc(NC(=O)N2CC[C@H]3N(C)CC[C@@]3(C(=O)N3CCCC3)CC2)c1` it was -21.3%; in that of `Cc1nn(-c2cccc(F)c2)c2c1C(C(=O)c1cc3ccccc3o1)CC(=O)N2` (centres undefined), 2.88%.
The same measure for `COc1ccc(-c2cc(C(=O)Nc3sccc3C(N)=O)c3ccccc3n2)cc1`: -139%; for `Cn1c(CCN2CCCC2)nc2cc(NS(=O)(=O)c3ccccc3)ccc21`: 60.7% (active); for `COc1ccc(-c2nc(-c3nnn(Cc4cccc(F)c4)c3C)no2)cc1`: -0.491%.
The same measure for `Cc1ccc(CNc2nnc(-c3nnc(C)o3)c3ccccc23)cc1`: 3.95%; for `Cc1ccc(-c2nc3c4c(C)c(C)n(-c5cccnc5)c4ncn3n2)cc1`: 17%.
Consider `O=C(O)c1cc(S(=O)(=O)NC2CCCc3ccccc32)ccc1O` (centres undefined), for which the inhibition is -9.75%.
In the case of `N#Cc1cccc(NC(=O)COC(=O)c2cc3ccccc3oc2=O)c1`, the inhibition is 3.87%.
The same measure for `Cc1c(C(=O)NC2CCCCC2)oc2ccccc12`: 0.0641%.
In the case of `O=C(O)c1ccc(-n2cc(-c3cnccn3)cn2)cc1` it was 1.05%; in that of `CC(C)(C)n1nc(C2CC2)c(Br)c1NC(=O)c1ccccc1F`, 93.7% (active).
The same measure for `CC1CCCN(C(=O)c2cc(S(=O)(=O)N3CCCCC3)ccc2Cl)C1` (centres undefined): -1.66%; for `CN(C)C(=O)c1cccnc1-c1nc2ccccc2s1`: 9.06%.
Turning to `COc1cccc(NC(=O)C2Cc3ccccc3N2C(=O)c2ccccc2)c1` (centres undefined), the inhibition was 57.8% (active).
The same measure for `O=C(CN1C(=O)c2cccnc2Sc2ccccc21)Nc1ccc(F)cc1F`: -19.9%; for `Cc1cccc(CNC(=O)C2CCN(c3cnc4nccnc4c3)CC2)c1`: -128%; for `CCCN1CCN(c2ccc(C(=O)O)cc2NS(=O)(=O)c2cc(F)ccc2F)CC1`: 10.4%.
In the case of `Cc1cc(C)n(-c2ccc(C(=O)Nc3ccccc3C(C)C)nn2)n1` it was 29.7%; in that of `COc1ccc2[nH]c(C)c(CCNC(=O)c3cccs3)c2c1`, 0.591%.
The same measure for `CCS(=O)(=O)c1cccc(C(=O)Nc2c(C(N)=O)oc3ccccc23)c1`: 41.9% (active).
Consider `O=C(Cn1cccc(S(=O)(=O)N2CCCC2)c1=O)Nc1ccccc1`, for which the inhibition is -38%.
In the case of `CC(C)C(=O)Oc1cn(CCCN2CCCC2=O)c2nc(C(C)C)n3c4ccccc4nc3c12` it was -84.6%; in that of `C/C=C(\Cl)C1=CC(=O)[C@]23C[C@H]2[C@@]2(C)CO[C@@]1(O)[C@@]3(O)O2`, 68.6% (active).
The same measure for `N#Cc1ccc(NC(=O)COC(=O)c2ccc3ccccc3n2)cc1`: -197%.
Regarding `COc1cccc(NC(=O)N2C[C@H]3CN(C(C)C)CC[C@H]32)c1`, the inhibition is -122%.
The same measure for `NC(=O)c1ccccc1OCC(=O)Nc1cc(Cl)ccc1Oc1ccccc1`: -1.08%; for `COc1ccc(-c2nc(N(Cc3ccccc3)C(=O)CN3CCOCC3)sc2C)cc1`: -13.9%; for `COC(=O)COc1cccc2c(=O)n(CC(=O)N3CCc4ccccc43)ccc12`: 35.8% (active).
The same measure for `O=C(O)C1CCCN1C(=O)C1CCN(S(=O)(=O)c2ccccc2)CC1` (centres undefined): 0.0755%; for `Cc1cc(C)nc(N(C(=O)C2CC2)c2ccc(OC(F)(F)F)cc2)n1`: 1.83%; for `COc1cccc(CNC(=O)c2ccc(-c3cncnc3)nc2)c1`: -9.04%.
`Cn1c(CCN2CCCC2)nc2cc(NC(=O)c3cccc([N+](=O)[O-])c3)ccc21`: the inhibition is 16.8%.
The same measure for `Cn1cnnc1SCC(=O)Nc1ccc(N2CCOCC2)c(Cl)c1`: -11.6%.
`Cc1c(Cc2ccccc2)sc(NC(=O)c2cccnc2)c1C(N)=O`: the inhibition is 10.7%.
Take `COc1cccc(N2CCN(C(=O)C3CCN(c4ncnc5onc(C)c45)CC3)CC2)c1`: the inhibition is -20.4%.
The same measure for `O=c1c2cnc(N3CCCCC3)nc2ccn1Cc1cccnc1`: -8.83%; for `COc1ccc(CCNC(=O)CCCn2c(=O)c3ccccc3n(CC(=O)OCc3ccccc3)c2=O)cc1OC`: 40.5% (active).
As for `O=S(=O)(Nc1ccc(Cc2ccncc2)cc1)c1ccc2c(c1)OCCO2`, the inhibition was 3.72%.
The same measure for `COc1ccc(S(=O)(=O)Nc2ccc(-c3ccc(OC)nn3)cc2)cc1`: 14.6%; for `COc1ccc(NC(=O)CSc2cn(CC(=O)N3CCCC3)c3ccccc23)cc1`: 7.65%; for `Cc1ccc(CSc2nnc(/C=C/c3ccccc3)o2)cc1`: 39.9% (active).
For `O=C(CCc1nc2sc3c(c2c(=O)[nH]1)CCCC3)Nc1ccc(F)cc1`, the inhibition was 2.56%.
In the case of `CCC1(c2ccccc2)NC(=O)N(CC(=O)Nc2ccc(C)c([N+](=O)[O-])c2)C1=O` (centres undefined), the inhibition is -6.64%.
The same measure for `COc1cc(OC)cc(C(=O)Nc2ccc(S(=O)(=O)Nc3cc(C)on3)cc2)c1`: 3.28%; for `Cc1nc(-c2ccc(C)c(S(=O)(=O)NCc3ccccc3Cl)c2)cs1`: 28%; for `Cc1nc(CCN2CCN(Cc3ccccc3)CCC2=O)no1`: 9.08%.
In the case of `CCC(Oc1ccccc1)C(=O)NCc1ccc2c(c1)OCO2` (centres undefined) it was -0.19%.
The same measure for `CC(C)C(=O)Nc1nc2ccc(CCC(=O)Nc3ccc(F)cc3)cc2s1`: 43.6% (active); for `CNC(=O)C1CCN(c2nc3ccc(-c4ccccc4F)nc3s2)CC1`: 15.7%.
Consider `CCC(CC)C(=O)N1CCC(c2nc3c(nnn3Cc3ccccc3)c(=O)[nH]2)CC1`, for which the inhibition was 14.7%.
In the case of `CCn1cc(CN2C[C@@H](O)[C@H](NC(=O)c3ccccn3)C2)c(C)n1` it was 12.4%; in that of `Cc1c(-c2nn3c(-c4ccco4)nnc3s2)cccc1[N+](=O)[O-]`, 67.4% (active); in that of `CN1CCn2c(-c3cccnc3)cnc2C12CCN(Cc1cccnc1)CC2`, -23.9%.
`CC(=O)N1CC(C)Oc2cc(S(=O)(=O)Nc3ccc(C)cc3C)ccc21` (centres undefined): the inhibition was 6.48%.
With `O=C(C1CCCN(S(=O)(=O)N2CCOCC2)C1)N1CCN(Cc2ccccc2)CC1` (centres undefined), the inhibition was -0.311%.
Take `Cc1ccc(CN2C(=O)CS(=O)(=O)C(C)C2=O)cc1` (centres undefined): the inhibition was 0.155%.
In the case of `O=C(NCC(c1ccccc1)N1CCCCC1)c1cc(-c2cccs2)on1` (centres undefined) it was -11.5%; in that of `CC1=NS(=O)(=O)N(Cc2ccccc2)C=C1C(=O)Nc1cc(F)ccc1F`, -4.7%; in that of `COc1cc(C)c(CN2CCc3c(nc4cc(-c5cc(C)on5)[nH]n4c3=O)C2)cc1OC`, 4.84%.
For `CCOc1ccc2c(c1)c(=O)c(C(=O)c1ccccc1)cn2CC(=O)Nc1ccc(OC)cc1`, the inhibition was -0.53%.
In the case of `CCCc1cc(=O)oc2cc(OC(=O)C3CCN(C(=O)c4ccc(Cl)cc4)CC3)ccc12` it was 10.2%; in that of `Cc1ccc(-c2cc(C(F)F)n3ncc(C(=O)NCC(C)C)c3n2)cc1`, 36.6% (active).
For `Cn1c(=O)c2c(nc(N3CCN(C(=O)c4ccco4)CC3)n2CCSc2nc3ccccc3s2)n(C)c1=O`, the inhibition was 0.301%.
As for `CCOc1ccc(NC(=O)Cn2cc(C(=O)c3ccc(Cl)cc3)c(=O)c3cc(OC)ccc32)cc1`, the inhibition is 57.1% (active).
In the case of `CC(C)N1CCN(C(=O)Cn2c(=O)n(-c3ccccc3)c3ncccc32)CC1`, the inhibition was -9.73%.
The same measure for `O=C(c1noc2c1CCCC2)N1CCCC(c2ccn[nH]2)C1` (centres undefined): 0.07%; for `O=C(c1cccnc1)N1CC[C@@H]2CNS(=O)(=O)[C@@H]2CC1`: -5.34%; for `O=C(Nc1ccc2cn[nH]c2c1)c1cnn(-c2ccccc2)n1`: 38.2% (active).
The same measure for `CC(NC(=O)c1ccc2c(c1)OCCO2)c1ccc2c(c1)OCCCO2` (centres undefined): -21.9%.
The same measure for `Cc1nn(-c2ccc(F)cc2)c(C)c1S(=O)(=O)NCc1ccc2c(c1)OCO2`: -23%.
